Some targets named below: LIPA; LMO4; LITAF; LIPK; LONP1; LRDD; LRRC15; LTA4H; MAD2L2; MAFG; MAF; MAGEA2B; MACROD1.
What all share (assay): pooled miR-30 sensor sort-seq; sequence = guide strand
What all share (conditions): shRNA
Further: reference of the scale not given here.

TATATCCATCTTCTGTCTCAAC yielded a sensor-assay potency score (higher = more potent) in the assay with LIPA of -1.24. Consider TAGAGCATGTAAAACACTTAAG, for which the sensor-assay potency score (higher = more potent) with LMO4 is -1.33. Consider TAATGGTCCACGTCCTGCAGGG, for which, in the assay with LITAF, the sensor-assay potency score (higher = more potent) is -0.698.

Turning to TTAACCATTAACAAGCATTGTA, the sensor-assay potency score (higher = more potent) in the assay with LIPA was determined as 0.00545.

As for TTTCTTGTCATAACCATACATA, the sensor-assay potency score (higher = more potent) with LIPK was -0.84. Take TAACCTAATGTAGTCATTTCTG: in the assay with LMO4, the sensor-assay potency score (higher = more potent) is -0.956.

Turning to TTGCAGGAAGGACAACACATTT, the sensor-assay potency score (higher = more potent) with LITAF is -1.76. Sequence TTCCTTTCTTGTCATAACCATA displayed a sensor-assay potency score (higher = more potent) with LIPK of -1.36. In the assay with LITAF, ACAGTAATGGTCCACGTCCTGC registered a sensor-assay potency score (higher = more potent) of -1.32. In the assay with LITAF, ATAACTGTTAACAGCCACTGTC had a sensor-assay potency score (higher = more potent) of -0.861. As to ATCTTCTGTCTCAACTAGGTAT, in the assay with LIPA, the sensor-assay potency score (higher = more potent) was -0.881.

Turning to TTACAAAGTAGTATTCGCCCTG, the sensor-assay potency score (higher = more potent) with LIPA was 0.166. TAGCTTTCGATTGCACACTTTG gave a sensor-assay potency score (higher = more potent) with LIPK of -1.01. On to TTGTAGTGTGGAATCAGCTTGT, for which the sensor-assay potency score (higher = more potent) with LIPK was 0.39.

In the assay with LITAF, TGACTCACGATCATCTTGTTGC showed a sensor-assay potency score (higher = more potent) of -0.0822. With TTAACAAGCATTGTACTGTTAG, the sensor-assay potency score (higher = more potent) with LIPA is -0.745. Same read-out and setting: the figure for TATGACATGAGTGCAAACGTGG is -0.073; for TTCAGTATGACATGAGTGCAAA it is -1.31. As to TTGGTGTAACAGGACGTGCCGA, in the assay with LMO4, the sensor-assay potency score (higher = more potent) was -0.708. For the sequence TATTGCTGTTGGAACTTCCATC, the sensor-assay potency score (higher = more potent) with LIPK is -0.879. TTAACAGCCACTGTCTCTTCAT registered a sensor-assay potency score (higher = more potent) with LITAF of -0.139. The sequence TAAACTGCCATTGATGTAGTGA showed a sensor-assay potency score (higher = more potent) with LMO4 of 0.368.

Regarding AATAACTGTTAACAGCCACTGT, the sensor-assay potency score (higher = more potent) in the assay with LITAF was -0.0828. Take AACACCTTAACTACTCGCCTGG: the sensor-assay potency score (higher = more potent) with LIPK was -0.456. Regarding TAACAGCCACTGTCTCTTCATA, in the assay with LITAF, the sensor-assay potency score (higher = more potent) was -1.19.

On to TAATGTTGTATAAAGGAGGTGT, for which the sensor-assay potency score (higher = more potent) with LIPK is 0.558. Turning to TATAGGACAGCTGACTCACGAT, in the assay with LITAF, the sensor-assay potency score (higher = more potent) was -0.462. TTGACTATGCACCTGCTGCAGG had a sensor-assay potency score (higher = more potent) in the assay with LIPA of -0.688. ATCTGCAGCACTGACTCCCTGT: the sensor-assay potency score (higher = more potent) with LONP1 is -0.477. For AATCCTCTGAAGCATCTCCTGC, in the assay with LRDD, the sensor-assay potency score (higher = more potent) is -1.15.

Regarding TACAGGTCCAAGCTCAGCCGGT, the sensor-assay potency score (higher = more potent) with LRDD was -1.52.

Consider TTGAGGTTGCTGCACTGGGAGA, for which the sensor-assay potency score (higher = more potent) with LRRC15 was -1.66. For TTGTCCATTGATCACTACTTTT, in the assay with LTA4H, the sensor-assay potency score (higher = more potent) is -1.71. Still for that read-out and setting: the figure for TTGGAGAGTGACTTGTCGCCTG is 0.145. The sequence TGTACTTCTTGCGTTTCTGGAA had a sensor-assay potency score (higher = more potent) with MAD2L2 of -0.3. Turning to TAGATCTTTAATAACCTCCATC, in the assay with MAFG, the sensor-assay potency score (higher = more potent) is -0.748.

The sequence TGAGACAACAGCGAGTCTGAGC gave a sensor-assay potency score (higher = more potent) in the assay with MAD2L2 of -0.635. In the assay with MAF, TGCTGCACCCTCTTGAAGCGGC gave a sensor-assay potency score (higher = more potent) of -0.694. Still for that read-out and setting: the result for TCATCCAGTAGTAGTCTTCCAG reads -0.918.

ATAATGTCTGATAACTCTGTGT came in with a sensor-assay potency score (higher = more potent) with MAFG of -0.547.

In turn, TTTATCCAAAATCACCACCACC showed a sensor-assay potency score (higher = more potent) with MAD2L2 of -1.44. For the sequence TTTACTATTGTGATGACGCTGG, the sensor-assay potency score (higher = more potent) in the assay with MAFG amounted to 0.761.

TTTAGTGGTATCAGCCGGGGGT: the sensor-assay potency score (higher = more potent) with MAD2L2 was -0.467. As to ACCAACTCAACCATCTTCCTAC, the sensor-assay potency score (higher = more potent) in the assay with MAGEA2B is -1.03. In the assay with MAGEA2B, AAAATGAACCAACTCAACCATC showed a sensor-assay potency score (higher = more potent) of -1.2. The sequence TTTTCTCGGAAGCCGCTGCTCA came in with a sensor-assay potency score (higher = more potent) with MAF of -0.816. In the assay with MAD2L2, TGGATCTTCTCCATGTTGCGAG came in with a sensor-assay potency score (higher = more potent) of -0.717. Take TCGAGCTCCAGCTTCATGCTGG: the sensor-assay potency score (higher = more potent) in the assay with MAFG is -0.0457.

TATATAAAAACTAAACTCCAAC showed a sensor-assay potency score (higher = more potent) with MAFG of -1.06. Turning to TTTCTCATTGAGCTGCTTGTCC, in the assay with MACROD1, the sensor-assay potency score (higher = more potent) was -0.192. TTCTATTATACTTTCTTCCCTT came in with a sensor-assay potency score (higher = more potent) in the assay with MAFG of -0.191. With TCCACATGAGACAACAGCGAGT, the sensor-assay potency score (higher = more potent) with MAD2L2 was -1.88. Same read-out and setting: the result for TTTTTAGTGGTATCAGCCGGGG reads -0.778. TCGACTTGCTGCAGCAGCTGGT displayed a sensor-assay potency score (higher = more potent) in the assay with MAF of -0.659. Regarding TTCAGCTCGCGCACAGACATGG, in the assay with MAF, the sensor-assay potency score (higher = more potent) is -0.726.

Sequence AAGGATTTCGCCTCCTTCCAGT gave a sensor-assay potency score (higher = more potent) with MACROD1 of -0.552. In the assay with MAFG, TTTATCGGGGACACACTCTAGC showed a sensor-assay potency score (higher = more potent) of -0.0679. Consider TTTAGCAATAAATACTGCGCAG, for which the sensor-assay potency score (higher = more potent) with MAFG was -0.617. For TTTCAGGGTCCGCCTCTTCTGC, in the assay with MAF, the sensor-assay potency score (higher = more potent) is -1.55. In turn, AACTTCTCGTATTTCTCCTTGT registered a sensor-assay potency score (higher = more potent) with MAF of -0.264.

The values are drawn from the OligoGym collection.
